According to the supplement of paper PMC11417369:
± gives the standard deviation of the averaged measurements. Whole data set: some 25,000 sequences, median “ln(normalized median fluorescence intensity)” near 10, cut for the highest 2% near 12. Only a selection was taken, and the highest values are over-represented in it overall.

These sequences were tested on PfAP2-G AP2 domain (GST-tagged) (assay: gcPBM binding intensity (ln(normalized median fluorescence intensity)); higher = stronger DNA binding).
Method in brief: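 GST-tagged P. falciparum DNA-binding domains, expressed in E. coli (about 25 μg on average), were applied for 1 h to an Agilent 4 × 180k array of primer-extended double-stranded 36-bp intergenic genomic probes plus negative controls. The binding buffer was 1× PBS with 1% milk, 0.2 mg/ml BSA, 0.5% salmon testes DNA and 0.03% Triton X-100. Bound protein was detected with Alexa488 anti-GST antibody and scanned at 488 nm. Binding intensity is the highest Masliner-normalised natural-log median intensity across replicate spots of either probe orientation.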

Sequence	gcPBM binding intensity (ln)
GTATATATTTAAACACGTACACAAAACCCAAAAAAT [XGTACX_site8110]	11.8 ± 0.96
TGTACAAATATGTACACACACACATATTTATTTATA [CACACA_site6419]	11.5 ± 0.95
TTTTGGATGAACAGTACATGCAAAAACAAACTTGTA [TGCATGCA_site16]	10.8 ± 0.37
TTTTTTTTTTTTTTTTTTTTTTTGCTCAGTGTGGTA [CACACA_negctrl_site29]	9.95 ± 0.56
AATAATTGTTATAGTTGTACAATACATATATTACAA [XGTACX_site30]	11.3 ± 0.63
TAAAAAATAAATATATGTACGCAATAAATGTGTTAA [XGTACX_site4043]	11.6 ± 1.1
ATTATATAATTTAATCGTACACAAATATTTGTTAGT [XGTACX_site5913]	11.3 ± 0.8
TATGTGAATATAATCACACACAATACGGAAAGAGAC [CACACA_site7311]	10.7 ± 0.39
AAAAAATGCGACATGTGTACACATATATATATATAT [XGTACX_site1679]	11.8 ± 0.99
AAAAATATTAAAAGGCGTACAATACCTGTATGCAAC [XGTACX_site6069]	11.6 ± 1
ATATATATATATATTTGTACGTATTATGTATTTTTT [XGTACX_site3530]	11.5 ± 0.98
TTAATTAAATATTATACACACAAAAAAATAATTTTA [CACACA_site96]	10 ± 0.16
TAATAATATATTTGTAGTACACAATTTTTTATAACT [XGTACX_site3951]	11.6 ± 0.89
CATTATTATTAACATACACACGTGTTATATACCCCC [CACACA_site9365]	11 ± 0.61
AACGATATAGGTACTACACACATTATGTCATCCTAT [CACACA_site7205]	11.2 ± 0.77
TTGTTATATTACAGTAGTACATTTAAAATCTACTAC [XGTACX_site2620]	11.4 ± 0.93
ATTAAAGTTATAAATTCACACATGTAAATGTATTTA [CACACA_site5279]	9.85 ± 0.11
ATGTATGAAAAAATGTGTACATAATTTTTTTTTTTT [XGTACX_site5444]	11.7 ± 1
AAAATAATAATAAAAAGTACATGTGTATATAATAAA [XGTACX_site754]	11.3 ± 0.82
ATATAATAGAAGTGTACACACATATTTATGTCTGTA [CACACA_site3121]	11.5 ± 0.74
ATAAGGAAGGGATGCACACAAAAGGGTACATAAGAA [CACACA_site4006]	11.4 ± 0.71
AAGGATATAAAAAAACGTACGTACGATAATATAATT [XGTACX_site1292]	11.6 ± 0.91
ATATGTATATATAAAAGTACGCGTAAAAAAAAAAAA [XGTACX_site5377]	11.7 ± 1.3
TAGTATAATATGAACACACACACACGCACAAAAAAA [CACACA_site7035]	10.4 ± 0.2
TATGTGTAATATTTTTGTACAGAAAAAAAAAAAAAA [XGTACX_site7075]	10.8 ± 0.77
AATTATATAAGCCACGCATGTGTGCATAAAAATACA [TGCATGCA_site114]	10.2 ± 0.14

Sequence	gcPBM binding intensity (ln)
ATGTCTATATATTAAGGTACACATATATGCTATTCA [XGTACX_site6008]	11.1 ± 0.57
ATATATGTATATTTTTGTACGCATAAATATATTTTT [XGTACX_site827]	11.3 ± 0.83
TTAAAAAAAAAAAAAAGTACATAAGTATATATAATA [XGTACX_site4295]	11.7 ± 1
ATAAGAAAAAGACACACACACAAAAAAAAAAAAAAA [CACACA_site2828]	9.95 ± 0.49
GGTGATATAATATATACATGCACATATATATTATTA [TGCATGCA_site970]	9.9 ± 0.042
ATATATGTATATTTATGTACGTATTCCTGTATAGTC [XGTACX_site5763]	11.5 ± 0.85
TAATTGTACGCCAATACACACAGAATTAAAATGTAG [CACACA_site4234]	11.6 ± 1.1
AATTTTGTTAAAAGGACACACAATTCAATATATTAA [CACACA_site647]	11.1 ± 0.73
ATAATAAATAAATAATGTACATATGAAAGAATAAAT [XGTACX_site8355]	11.1 ± 0.49
TATTTGTTTTTATATAGTACATAAATATATATATAT [XGTACX_site7834]	10.9 ± 0.61
TTTTTTTTTTTTTTATGTACATATATATATTTTATT [XGTACX_site6915]	11.2 ± 0.98
AATATATATGAAAAAAGTACTCAAGGAATAAAAAAA [XGTACX_site7720]	11.3 ± 0.67
TGTAAATAATATAATAGTACGCATATTTTTATTGAA [XGTACX_site284]	11.4 ± 0.78
TATAAATAAATGTGTACACACATTAAAATCAAACGT [CACACA_site2340]	11.7 ± 0.96
ATAATGACTAAATTTAAACACACAAGGGGAGTTTAC [CACACA_site8209]	9.725 ± 0.007
TTTTTGTTCTATATGGTGCATGTTTATATTCGTATT	10.2 ± 0.19
TAATTCTTTATTTTTCGTACGTAAAACAAAAAATAT [XGTACX_site862]	11.1 ± 0.79
AACACCAATTCATATGCACACACATCTGCATATTAT [CACACA_site8523]	10.12 ± 0.078
TTTTTTTTTTTTTGGGGTACATTTTAATTAATATTA [XGTACX_site4866]	11.4 ± 0.86
TGAAATAAAATTTGTACACACATATTTATTTATATA [CACACA_site6421]	11.2 ± 0.97
TATGAGAACAAACATTGTACAATAAAAAGTAGATAT [XGTACX_site920]	11.2 ± 0.35
GGTGTTAAAAAATACACACACAAAAAAAAAAAAAAA [CACACA_site138]	9.95 ± 0.51
AAGGTATAGAAACACACACACGTGAATATAGTTTAA [CACACA_site5109]	10.01 ± 0.028
TTTTTTTTTTTTTTTTGTACATAATTATATATTTAC [XGTACX_site7540]	10.9 ± 1
AAAAAAGAACGCATAGTGCATATCTAAAAGATTTTT	9.85 ± 0.014
TCATATTCCAAGTGTACACATAAATCCCTAATAACA [CACACA_site5167]	11.7 ± 0.94
